Measured values: PubChem BioAssay AID1159580 (chemical genetic matrix, 2015)
Screen size: about 5,500 compounds; about 2,000 (36%) were called active. Another 18% or so got no clear call; they are omitted. Rule as the data show it: active = normalized growth mostly below about 0.91 (no sharp cut-off); inconclusive = no clear call, values can overlap the other calls; inactive = mostly above about 0.92. This is one part of the list.

Experiment: chemical genetic growth profiling, strain panel (AID 1159580);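 also: tested at 20 µM; growth read once vehicle control cultures reached saturation at 30 °C; 1 = growth at the plate median or of vehicle wells; lower values mean less growth of the strain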
Settings: growth OD
[1] = S. cerevisiae deletion strains, locus YAL013W, strain DEP1, hits give low values
[2] = S. cerevisiae deletion strains, locus YGR078C, strain PAC10, hits give low values
[3] = S. cerevisiae deletion strains, locus YJR075W, strain HOC1, hits give low values
[4] = S. cerevisiae deletion strains, locus YPL055C, strain LGE1, hits give low values
[5] = S. cerevisiae deletion strains, locus YPL241C, strain CIN2, hits give low values

Measured: normalized growth

NC(=O)CI
active: [2] 0.907 | S. cerevisiae deletion strains, locus YOR083W, strain WHI5 (second series), hits give low values 0.792
inactive: [1] 0.951 | S. cerevisiae deletion strains, locus YAL040C, strain CLN3, hits give low values 0.968 | S. cerevisiae deletion strains, locus YCL061C, strain MRC1 (second series), hits give low values 0.98 | S. cerevisiae deletion strains, locus YDR363W, strain ESC2, hits give low values 0.988 | S. cerevisiae deletion strains, locus YER002W, strain NOP16, hits give low values 0.949 | S. cerevisiae deletion strains, locus YGR229C, strain SMI1, hits give low values 0.942 | [3] 0.966 | S. cerevisiae deletion strains, locus YNL175C, strain NOP13, hits give low values 0.947 | S. cerevisiae deletion strains, locus YNL197C, strain WHI3, hits give low values 0.936 | S. cerevisiae deletion strains, locus YNL224C, strain SQS1, hits give low values 0.972 | [4] 0.956 | [5] 0.966

NC(=O)CCSCCC(N)=O
inactive: [1] 0.992 | S. cerevisiae deletion strains, locus YBR229C, strain ROT2, hits give low values 0.995 | S. cerevisiae deletion strains, locus YDL101C, strain DUN1, hits give low values 0.996 | S. cerevisiae deletion strains, locus YDL134C, strain PPH21, hits give low values 1.02 | S. cerevisiae deletion strains, locus YDR150W, strain NUM1, hits give low values 0.999 | S. cerevisiae deletion strains, locus YEL061C, strain CIN8, hits give low values 1.01 | [2] 0.988 | S. cerevisiae deletion strains, locus YHR030C, strain SLT2, hits give low values 0.972 | S. cerevisiae deletion strains, locus YHR087W, strain rtc3, hits give low values 1 | S. cerevisiae deletion strains, locus YJR043C, strain POL32, hits give low values 0.976 | [3] 1 | S. cerevisiae deletion strains, locus YLR039C, strain RIC1, hits give low values 1.02 | S. cerevisiae deletion strains, locus YLR058C, strain SHM2 (second series), hits give low values 0.997 | S. cerevisiae deletion strains, locus YLR085C, strain ARP6, hits give low values 1.06 | S. cerevisiae deletion strains, locus YLR262C, strain YPT6, hits give low values 1.03 | S. cerevisiae deletion strains, locus YML094W, strain GIM5, hits give low values 1.01 | S. cerevisiae deletion strains, locus YMR219W, strain ESC1, hits give low values 1.01 | S. cerevisiae deletion strains, locus YMR263W, strain SAP30, hits give low values 0.991 | S. cerevisiae deletion strains, locus YMR307W, strain GAS1, hits give low values 1.09 | S. cerevisiae deletion strains, locus YNL153C, strain GIM3, hits give low values 0.979 | S. cerevisiae deletion strains, locus YNL298W, strain CLA4 (second series), hits give low values 0.988 | S. cerevisiae deletion strains, locus YNL322C, strain KRE1, hits give low values 1.03 | S. cerevisiae deletion strains, locus YNR030W, strain Alg12, hits give low values 0.981 | [4] 1.02 | [5] 0.995 | S. cerevisiae deletion strains, locus YPR135W, strain CTF4, hits give low values 0.92 | S. cerevisiae strains, strain wild type, hits give low values 1.02
